From PubChem BioAssay AID743279 (National Center for Advancing Translational Sciences (NCATS), 2014)
Hit rate of the full screen: of about 360,000 compounds, about 17,000 (4.7%) were called active. About 5% were inconclusive and are not listed. Rule as the data show it: active = activity change below about -50%; inconclusive = mostly about -30% to -49%; inactive = weaker than that. What follows is part of a selection rich in actives, with near analogues and random picks from the rest.
% is scaled to controls: 0 for no effect and ±100 for the full control effect.

Assay: qHTS for Inhibitors of Inflammasome Signaling: IL-1-beta AlphaLISA Primary Screen
Conditions: THP-1 LPS/ATP IL-1B secretion, 16 h; at 57.5 µM, stronger effect = lower value
Outline: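 Secreted IL-1B measured by AlphaLISA bead assay after 16 h compound exposure of THP-1 cells; compounds (final up to 57.5 uM) added 1 h before LPS (250 ng/mL) and ATP (1.25 mM) stimulation; lower signal means less secretion.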
In the case of `NC(=S)NN=C1CCCC(C(F)(F)F)C1` (stereo unspecified), the activity change is reported as 4.88% (inactive).
In the case of `O=C(O)c1ccc(F)c(S(=O)(=O)Nc2ccccc2)c1`, the activity change is reported as 0% (inactive).
In the case of `CN(C)CCCn1c(N)c(C#N)c2nc(C#N)c(C#N)nc21`, the activity change is reported as -105% (active).
For `COc1cc([N+](=O)[O-])ccc1NC(=O)COC(=O)CCOc1ccc(C)cc1`, the activity change was -81.7% (active).
With `COC(=O)c1cc(NC(=O)Cc2ccccc2[N+](=O)[O-])ccc1Cl` the activity change was 11.8% (inactive).
For `Cc1cccc(NC(=O)C(C)SCc2ccccc2)c1` (stereo unspecified), the activity change was 58.8% (inactive).
With `Cc1ccc(C(=O)C[n+]2cc(-c3ccccc3)n3c2CCCCC3)cc1` the activity change was -83.1% (active).
For `CN(C)CCN(C(=O)C1CCCCC1)c1nc2cc3c(cc2s1)OCO3`, the activity change was -5.98% (inactive).
For `N#C/C(=C/c1ccc(N2CCCCC2)o1)C(=O)NCCc1c[nH]c2ccccc12`, the activity change was -56.8% (active).
With `CN(C)C(=O)c1coc2nc3ccccc3nc12` the activity change was 25.5% (inactive).
In the case of `Cc1cc(C)cc(NS(=O)(=O)c2ccc(Oc3ncc(C(F)(F)F)cc3Cl)cc2)c1`, the activity change is reported as -75.1% (active).
For `CC(Oc1ccc(F)cc1)C(=O)Nc1cc(S(=O)(=O)N2CCOCC2)ccc1N1CCN(C)CC1` (stereo unspecified), the activity change was -9.51% (inactive).
For `N#Cc1nc(COc2ccc(-c3ccccc3)cc2)oc1NCc1cccnc1`, the activity change was -79.6% (active).
In the case of `CC1=NN(c2cccc(Cl)c2)C(=O)C12CC(C)=C(C)CS2` (stereo unspecified), the activity change is reported as -78.4% (active).
With `O=C(Nc1ccc(S(=O)(=O)Nc2nccs2)cc1)c1cccc(S(=O)(=O)N2CCOCC2)c1` the activity change was 0% (inactive).
For `CCCCCOc1ccc(/C=C/C(=O)NCCc2nc3ccccc3[nH]2)cc1OC`, the activity change was -2.9% (inactive).
With `CN1CCN(CCNC(=O)Nc2ccccc2[N+](=O)[O-])CC1` the activity change was -9.61% (inactive).
In the case of `Cc1ccc(OCC(=O)Nc2ccc(NC(=O)c3cccs3)cc2)c(C)c1`, the activity change is reported as -1.3% (inactive).
For `COc1ccc2nc(N3C(=O)C(O)=C(C(=O)c4ccco4)C3c3ccco3)sc2c1` (stereo unspecified), the activity change was 23.2% (inactive).
In the case of `CN(CC(=O)Nc1ccc(Cl)cc1)C(=O)CNC(=O)c1ccc2ccccc2c1`, the activity change is reported as -102% (active).
For `Cc1ccccc1-c1csc(C(O)c2cccc(Cl)c2)n1` (stereo unspecified), the activity change was -11.7% (inactive).
For `COC(=O)c1ccc(Oc2nc(Nc3ccc(F)cc3)nc(N3CCCC3)n2)cc1`, the activity change was -60.2% (active).
For `C[C@@H]1CN([C@@H](C)CO)C(=O)CCCn2nncc2CO[C@@H]1CN(C)S(=O)(=O)c1ccc(-c2ccccc2)cc1`, the activity change was -3.91% (inactive).
In the case of `CCc1nc(C)cn1S(=O)(=O)c1cc([N+](=O)[O-])ccc1Cl`, the activity change is reported as -82.5% (active).
For `Cc1ccc(S(=O)(=O)N2CCN(c3ncnc4ccccc34)CC2)cc1`, the activity change was -9.9% (inactive).
In the case of `O=C1Nc2ccccc2NC(c2ccc3c(c2)OCO3)=C1N(Cc1ccc(F)cc1)C(=O)c1ccco1`, the activity change is reported as -23.7% (inactive).
With `COc1ccc2cc1Oc1ccc(cc1)C[C@H]1c3cc(c(OC)cc3CCN1C)Oc1c(O)c(OC)cc3c1[C@H](C2)N(C)CC3` the activity change was -107% (active).
In the case of `CCn1nc(C)c(/C=N/NC(=O)Cc2ccc(Cl)cc2)c1C`, the activity change is reported as 14.8% (inactive).
For `Cc1ccc(S(=O)(=O)N(C)c2nc3ccccc3n3c(C(C)C)nnc23)cc1`, the activity change was 9.42% (inactive).
For `CN(C)C(=O)c1cccc(-c2cnc3c(NC=O)cc(-c4ccc(C(=O)N5CCOCC5)cc4)cn23)c1`, the activity change was -14.1% (inactive).
In the case of `COC(=O)c1ccccc1Sc1c(/C=N/OCc2ccc(Cl)cc2)c(C(F)(F)F)nn1C`, the activity change is reported as 20.2% (inactive).
In the case of `CCOc1ccc2[nH]c(=O)c(CN(Cc3nnnn3CCc3ccccc3)CC3CCCO3)cc2c1` (stereo unspecified), the activity change is reported as -29.1% (inactive).
With `CC(C)(C)c1nc2ccccc2c(=O)n1N1C(=O)c2ccccc2C1=O` the activity change was -1.36% (inactive).
In the case of `COc1cccc(NC(=O)CCc2nnc3ccc(N4CCC(C)CC4)nn23)c1`, the activity change is reported as -6.48% (inactive).
In the case of `Cc1nc(N=C(N)N)nc2c(C)cccc12`, the activity change is reported as -96% (active).
In the case of `CNC(=O)C1CN(C(=O)c2cccc(S(=O)(=O)N3CCc4ccccc43)c2)c2ccccc2O1` (stereo unspecified), the activity change is reported as 31.5% (inactive).
For `Cc1cc(C)c(NC(=O)c2oc3ccccc3c2COc2ccccc2)c(C)c1`, the activity change was -17.8% (inactive).
For `COC(=O)C(Cc1c[nH]c2ccccc12)NC(=O)CCNC(=O)c1ccco1` (stereo unspecified), the activity change was 19.3% (inactive).
With `Cc1nc(SCC(=O)c2ccccc2)c([N+](=O)[O-])[nH]1` the activity change was 23.3% (inactive).
With `Cc1sc2ncnc(N3CCC(C(=O)Nc4ccc(F)cc4Cl)CC3)c2c1C` the activity change was -10.9% (inactive).
In the case of `COc1ccc(S(=O)(=O)N2CCc3ccccc32)cc1C(=O)Nc1cc(S(C)(=O)=O)ccc1Cl`, the activity change is reported as 47.6% (inactive).
For `O=c1[nH]c(NCCO)nnc1Cc1ccc(Cl)cc1`, the activity change was -0.873% (inactive).
In the case of `c1ccc(-c2cc3c(NCC4COc5ccccc5O4)ncnc3s2)cc1` (stereo unspecified), the activity change is reported as -59.2% (active).
For `C[C@H](CO)N1C[C@H](C)[C@@H](CN(C)C(=O)c2cnccn2)Oc2ncc(Br)cc2C1=O`, the activity change was 33.8% (inactive).
With `COCCCn1cc(CN2CC(N(C)C)CS2(=O)=O)nn1` (stereo unspecified) the activity change was 21.9% (inactive).
In the case of `CC(C)CC[n+]1ccn(C2=C([O-])c3ccccc3C(=O)/C2=N\S(=O)(=O)c2ccccc2)c1`, the activity change is reported as -50.7% (active).
With `O=C(CSc1nc2nccnc2c(=O)n1Cc1cccs1)Nc1ccccc1F` the activity change was 2.93% (inactive).
In the case of `COc1ccc(Cl)cc1NC(=O)CN(C)C(=O)c1cn(-c2ccccc2)nc1-c1cccs1`, the activity change is reported as -15.3% (inactive).
For `c1ccc2c(c1)CSc1sccc1C2=C1CCNCC1`, the activity change was -57.8% (active).
For `COc1ccc(S(=O)(=O)N(C)CC(=O)N2CCCC2)cc1`, the activity change was -1.23% (inactive).
For `COc1ccc(CNC(=O)CN2C(=O)NC3(CCCc4sccc43)C2=O)cc1` (stereo unspecified), the activity change was 8.42% (inactive).
With `COc1ccc(NC(=O)c2cc(-c3cc(OC)c(OC)c(OC)c3)nc3ccccc23)c(OC)c1` the activity change was 42.6% (inactive).
In the case of `CC(C)Oc1ccc(CCc2n[nH]c(=S)n2Cc2ccccc2)cc1`, the activity change is reported as 16.3% (inactive).
With `Cc1nc(C(F)(F)F)ccc1C(=O)N1CCC1(C)C(=O)NS(=O)(=O)c1ccccc1Cl` (stereo unspecified) the activity change was 27.9% (inactive).
In the case of `CCCC(=O)N1CCC1(C)C(=O)NCc1ccc(SC)cc1` (stereo unspecified), the activity change is reported as 21.3% (inactive).
For `CCCc1nnc(NC(=O)CCC(=O)N2CCN(S(=O)(=O)c3ccc(OC)cc3)CC2)s1`, the activity change was -1.97% (inactive).
In the case of `CCN(CC)CCCNC(=O)c1cc2c(=O)[nH]c3ccc(C)cc3c2s1`, the activity change is reported as -65.6% (active).
In the case of `O=C(Nc1cccc(NC(=O)N2CCN(c3ccccc3)CC2)c1)N1CCN(c2ccccc2)CC1`, the activity change is reported as -55.8% (active).
In the case of `CCc1cccc(C)c1NC(=O)COC(=O)CNC(=O)c1cccs1`, the activity change is reported as 16.5% (inactive).
For `O=C(CN1CCC(O)(c2ccccc2)CC1)Nc1ccc2c(c1)OCCO2`, the activity change was -25.5% (inactive).
For `CC(C)(O)C#Cc1ccc(CNC[C@H]2O[C@@H](n3cnc4c(=O)[nH]c(N)nc43)[C@H](O)[C@@H]2O)s1`, the activity change was 0% (inactive).
With `CC1=C(C(=O)N2CCOCC2)CC(CC(=O)NCCCN(C)C)C(=O)N1Cc1ccc(C(C)(C)C)cc1` (stereo unspecified) the activity change was -21.9% (inactive).
In the case of `COC(C)(C)[C@]12CC(O)(C(C)C)ON1[C@H]1CCCCC1N2O` (stereo partly specified), the activity change is reported as 8.62% (inactive).
With `Nn1c(SCC(=O)Nc2nccs2)nnc1-c1ccco1` the activity change was -6.29% (inactive).
In the case of `O=C(Nc1ccc(F)cc1)C(=O)c1cn(CC(=O)N2CCOCC2)c2ccccc12`, the activity change is reported as 8.7% (inactive).
In the case of `CN(CC(=O)Nc1ccc(Cl)cc1)C(=O)c1ccc(COc2ccccc2)cc1`, the activity change is reported as 5.98% (inactive).
With `CCN1CCCC1CNC(=O)c1ccc2c(c1)NC(=O)/C(=C\c1ccccc1F)S2` (stereo unspecified) the activity change was -14.5% (inactive).
In the case of `O=C(CCC(=O)OCc1ccc(Cl)cc1)Nc1ccccc1`, the activity change is reported as 15% (inactive).
With `COc1ccc(C2(C)NC(=O)N(CC(=O)c3ccc4c(c3)OCO4)C2=O)cc1` (stereo unspecified) the activity change was 6.28% (inactive).
In the case of `O=C(Nc1ccc(S(=O)(=O)N2CCOCC2)cc1)C1CCN(S(=O)(=O)c2ccc(Cl)cc2)CC1`, the activity change is reported as -6.97% (inactive).
For `CC(C)(C)NC(=O)CN(Cc1cccs1)C(=O)CNS(=O)(=O)c1ccccc1`, the activity change was -55.8% (active).
In the case of `COc1ccc(NC(=O)C(Br)C(C)C)cc1` (stereo unspecified), the activity change is reported as -18.5% (inactive).
In the case of `C=CCC[C@H](Cc1ccc(F)cc1)C(=O)OC[C@@H](NC(=O)[C@@H](CC=C)CC(=O)N[C@H](CO)Cc1ccccc1)C(C)(C)C`, the activity change is reported as -29.4% (inactive).
For `COc1cccc(C(NC(C)=O)c2nc(-c3cnc4ccccc4c3)cs2)c1` (stereo unspecified), the activity change was -1.76% (inactive).
With `CCOC(=O)c1c(NC(=O)c2ccc(S(=O)(=O)N(C)CC3CCCO3)cc2)sc2c1CC(C)(C)NC2(C)C` (stereo unspecified) the activity change was -16.8% (inactive).
In the case of `COc1cc(OC)c(C(=O)NNC(=O)c2ccc(NS(=O)(=O)c3cccs3)cc2)cc1OC`, the activity change is reported as -0.853% (inactive).
For `C[C@]12CC[C@H](O)CC1=CCC1C2CC[C@@]2(C)C1CC[C@@H]2NC(=O)CCC(=O)O` (stereo partly specified), the activity change was 14.7% (inactive).
For `Clc1ccc(-n2nnnc2CN2CCCCC2)cc1Cl`, the activity change was 9.91% (inactive).
For `COc1nnc(-c2ccc(C)c(S(=O)(=O)N(C)C)c2)c2ccccc12`, the activity change was -11.4% (inactive).
In the case of `CCS(=O)(=O)N1CCN(C(=O)c2cccs2)CC1`, the activity change is reported as 38.7% (inactive).
With `CCC(C)N(C(=O)CSc1ncnc2c1cnn2-c1ccccc1)C1CCS(=O)(=O)C1` (stereo unspecified) the activity change was -9.61% (inactive).
For `CC(=O)Nc1cccc(Nc2nc(-c3cccs3)nc3ccccc23)c1`, the activity change was -65.6% (active).
In the case of `c1ccc(-c2nnc(N3CCOCC3)c3ccccc23)cc1`, the activity change is reported as -6.84% (inactive).
In the case of `CC(C)NC(=O)c1ccccc1S(=O)c1ccccc1C#N` (stereo unspecified), the activity change is reported as -0.788% (inactive).
For `O=C(Nc1cccc(-c2nc3ncccc3o2)c1)c1ccco1`, the activity change was -57% (active).
For `CC1(C(=O)NS(=O)(=O)c2ccccc2)CCN1C(=O)C1CCCCC1` (stereo unspecified), the activity change was 25.7% (inactive).
In the case of `CC(=O)c1c(N2CCOCC2)nc(=S)n(Cc2ccccc2)c1C`, the activity change is reported as 30.6% (inactive).
In the case of `COc1ccc(CNC(=O)COC(=O)c2sccc2C)cc1OC`, the activity change is reported as 12.1% (inactive).
With `Cc1nn(C)cc1S(=O)(=O)N1CCN(c2ccc(F)cc2)CC1` the activity change was 1.55% (inactive).
With `C=CCc1ccc(OCC(O)CN2CCN(Cc3ccccc3)CC2)c(OC)c1` (stereo unspecified) the activity change was -7.39% (inactive).
With `COc1ccc(S(=O)(=O)NC(=O)C2(C)CCN2C(=O)c2ccccc2CCc2ccccc2)cc1` (stereo unspecified) the activity change was 22.1% (inactive).
